Potency data for 13 compounds are collected here from PubChem BioAssay (Tox21).

Results filed as inconclusive are left out. Active and inactive are the calls of the source. Unless noted, the call rests on the fitted dose curve; in most records, active means well fitted curve in the direction sought with a large enough effect in the repeat runs; inconclusive means weak or mixed curves; inactive means no such curve, though single readings can be large; an effect the other way counts as inactive or inconclusive.

Assay [1] in a line: qHTS assay to identify small molecule antagonists of the thyroid receptor (TR) signaling pathway (AID 743065). Further: nearly all actives have a fitted effect of over 55% in size. Further: potency means the concentration at half of the fitted maximal effect. The method in brief: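 Antagonism measured as loss of luciferase signal in GH3 cells stably carrying a TRE-luciferase reporter, co-treated with compound and T3 (1 nM final) for 23.5 h at 37 C. Viability was read in the same well by CellTiter-Fluor.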
Assay [2] relates to thyroid hormone receptor (rat, GH3 cells). The assay is described as follows: qHTS assay to identify small molecule agonists of the thyroid receptor (TR) signaling pathway (AID 743066; calls by dose curve). For orientation: Quantitative high-throughput screening tests each substance at several concentrations.
Assay [3] can be described thus: qHTS assay to identify small molecule antagonists of the estrogen receptor alpha (ER-alpha) signaling pathway - cell viability counter screen (AID 743074; calls by dose curve;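 further: HEK293 cells carrying ER-alpha-UAS-bla reporter stimulated with 17beta-estradiol; nearly all actives have a fitted effect of over 45% in size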).
The target in another assay is Aromatase (Homo sapiens) (UniProt P11511). As to the kind of experiment: qHTS assay to identify aromatase inhibitors (AID 743083). Further: series mostly up to about 70 µM; nearly all actives have a fitted effect of over 55% in size.
Sequence of Aromatase (Homo sapiens) (P11511 whole entry, looked up): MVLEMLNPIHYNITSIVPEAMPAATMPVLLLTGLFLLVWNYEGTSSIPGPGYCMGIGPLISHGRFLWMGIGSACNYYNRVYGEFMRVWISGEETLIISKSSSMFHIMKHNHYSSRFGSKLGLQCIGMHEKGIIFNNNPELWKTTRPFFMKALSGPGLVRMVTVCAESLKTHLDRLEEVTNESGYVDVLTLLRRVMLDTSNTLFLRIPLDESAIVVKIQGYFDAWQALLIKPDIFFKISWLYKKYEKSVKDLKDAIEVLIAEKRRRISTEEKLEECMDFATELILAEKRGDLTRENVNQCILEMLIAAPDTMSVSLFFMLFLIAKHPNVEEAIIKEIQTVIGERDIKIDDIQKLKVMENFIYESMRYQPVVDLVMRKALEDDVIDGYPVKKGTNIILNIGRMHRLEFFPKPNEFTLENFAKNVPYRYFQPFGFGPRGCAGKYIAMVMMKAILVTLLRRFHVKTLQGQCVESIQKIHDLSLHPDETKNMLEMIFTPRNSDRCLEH
The nature of assay [4]: qHTS assay to identify aromatase inhibitors - cell viability counter screen (AID 743084).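 Further: cells stimulated with testosterone during compound exposure; nearly all actives have a fitted effect of over 55% in size.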
For assay [5], the target named is Aryl hydrocarbon receptor (Homo sapiens) (UniProt P35869). As to the kind of experiment: qHTS assay to identify small molecule that activate the aryl hydrocarbon receptor (AhR) signaling pathway (AID 743085).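 Further: HG2L7.5c1 human HepG2 liver cells with stably integrated DRE-driven firefly reporter; series mostly up to about 70 µM; nearly all actives have a fitted effect of over 15% in size.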 The method in brief: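 Reporter assay in engineered HepG2 line HG2L7.5c1, whose plasmid carries twenty dioxin responsive elements upstream of firefly luciferase. Treatment lasted 24 h at 37C; ONE-Glo luminescence gauged induction.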
Sequence of Aryl hydrocarbon receptor (Homo sapiens) (P35869 whole entry, looked up): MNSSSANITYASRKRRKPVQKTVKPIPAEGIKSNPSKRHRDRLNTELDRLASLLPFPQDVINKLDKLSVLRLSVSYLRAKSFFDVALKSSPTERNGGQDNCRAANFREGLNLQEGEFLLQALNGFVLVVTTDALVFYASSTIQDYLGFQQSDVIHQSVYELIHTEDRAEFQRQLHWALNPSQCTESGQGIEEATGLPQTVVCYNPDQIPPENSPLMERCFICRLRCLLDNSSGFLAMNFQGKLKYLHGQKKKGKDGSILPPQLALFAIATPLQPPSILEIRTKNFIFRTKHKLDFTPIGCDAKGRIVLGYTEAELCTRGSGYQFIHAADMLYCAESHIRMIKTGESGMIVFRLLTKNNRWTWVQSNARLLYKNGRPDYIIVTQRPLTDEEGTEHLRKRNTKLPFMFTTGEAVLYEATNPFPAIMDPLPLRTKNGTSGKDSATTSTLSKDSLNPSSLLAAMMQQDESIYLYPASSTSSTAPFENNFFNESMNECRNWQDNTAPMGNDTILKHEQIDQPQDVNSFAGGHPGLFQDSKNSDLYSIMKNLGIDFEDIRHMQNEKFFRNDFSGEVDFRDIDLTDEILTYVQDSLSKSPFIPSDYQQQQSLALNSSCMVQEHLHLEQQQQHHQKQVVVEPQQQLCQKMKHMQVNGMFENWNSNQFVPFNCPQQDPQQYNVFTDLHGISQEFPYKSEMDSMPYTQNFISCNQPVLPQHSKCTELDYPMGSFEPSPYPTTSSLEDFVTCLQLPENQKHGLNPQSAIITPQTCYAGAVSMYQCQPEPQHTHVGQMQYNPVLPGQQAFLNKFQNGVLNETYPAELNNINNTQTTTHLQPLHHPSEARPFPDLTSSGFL

Assay [6] in a line: qHTS assay to identify small molecule that activate the aryl hydrocarbon receptor (AhR) signaling pathway - cell viability counter screen (AID 743086).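 Further: HepG2 liver cells carrying the AhR DRE luciferase reporter; series mostly up to about 70 µM; nearly all actives have a fitted effect of over 45% in size.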 The method in brief:
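Cytotoxicity counter screen: CellTiter-Fluor signal (30 min, 37 C) in 4000 HepG2 cells/well carrying the DRE-luciferase reporter, following 24 h compound exposure at 37 C.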

Assay [7] has as its target Peroxisome proliferator-activated receptor gamma (Homo sapiens) (UniProt P37231). The assay is described as follows: qHTS assay to identify small molecule agonists of the peroxisome proliferator-activated receptor gamma (PPARg) signaling pathway (AID 743094; active means well fitted activation curve with a large enough effect in the signal ratio in the repeat runs, not every such curve was filed as active; the % refers to the signal ratio). The method in brief:
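Stably transfected HEK293H cells (GeneBLAzer PPARg UAS-bla) were incubated with test substances for 17 h at 37C after a 5 h pre-incubation; beta-lactamase activity was then detected by FRET substrate fluorescence.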

A short description of assay [8]: qHTS assay to identify small molecule antagonists of the estrogen receptor alpha (ER-alpha) signaling pathway using the BG1 cell line - cell viability counter screen (AID 743081).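 Further: compound given together with 17beta-estradiol as the ER stimulus; nearly all actives have a fitted effect of over 45% in size.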 Further: potency means the concentration at half of the fitted maximal effect.
Assay [9] deals with Estrogen receptor (Homo sapiens) (UniProt P03372). The assay is described as follows: qHTS assay to identify small molecule antagonists of the estrogen receptor alpha (ER-alpha) signaling pathway (AID 743069; active means well fitted curve in the direction sought with a large enough effect in the signal ratio in the repeat runs, not every such curve was filed as active; the % refers to the signal ratio). The method in brief:
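ER-alpha-UAS-bla GripTite HEK293 line; 2% charcoal-stripped FBS overnight; plated, 4 hr 37C/5% CO2; cpd in DMSO + 17beta-estradiol, 18 hr 37C; LiveBLAzer B/G FRET substrate 2 hr RT; fluorescence intensity.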

The target is the same in assay [10]. The assay is described as follows: qHTS assay to identify small molecule agonists of the estrogen receptor alpha (ER-alpha) signaling pathway (AID 743075; calls by dose curve;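 further: HEK293 GripTite cells with ER-alpha and UAS-driven beta-lactamase reporter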).
For assay [11] the target is unchanged. As to the kind of experiment: qHTS assay to identify small molecule agonists of the estrogen receptor alpha (ER-alpha) signaling pathway using the BG1 cell line (AID 743079). Further: nearly all actives have a fitted effect of over 20% in size.
A short description of assay [12]: qHTS assay to identify small molecule antagonists of the estrogen receptor alpha (ER-alpha) signaling pathway using the BG1 cell line (AID 743080; calls by dose curve;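 further: BG1 cells stimulated with 17beta-estradiol alongside compound; series mostly up to about 70 µM; nearly all actives have a fitted effect of over 25% in size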). The method in brief: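 Endogenous full-length ER-alpha in BG1-Luc-4E2 cells drives a stably integrated 4×ERE luciferase gene; compounds were tested against 17beta-estradiol over 21.5 h, with luminescence and multiplexed viability fluorescence recorded.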

Assay [13] concerns the target Peroxisome proliferator-activated receptor gamma (Homo sapiens) (UniProt P37231). As to the kind of experiment: qHTS assay to identify small molecule antagonists of the peroxisome proliferator-activated receptor gamma (PPARg) signaling pathway (AID 743191; calls by dose curve; further: series mostly up to about 63 µM; nearly all actives have a fitted effect of over 30% in size). The method in brief:
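Beta-lactamase reporter under UAS control in HEK293H PPARg-bla cells; compound treatment 17 h at 37C. Read-out: fluorescence intensity after 1 h room-temperature incubation with LiveBLAzer B/G FRET substrate.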

Assay [14] can be described thus: qHTS assay to identify small molecule antagonists of the peroxisome proliferator-activated receptor gamma (PPARg) signaling pathway - cell viability counter screen (AID 743194). Further: nearly all actives have a fitted effect of over 55% in size. The method in brief:
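Viability was measured as CellTiter-Glo luminescence in GeneBLAzer PPARg UAS-bla HEK293H cells. These cells had been exposed 17 h at 37 C to compounds together with rosiglitazone at 50 nM final, with the beta-lactamase readout taken in the same wells.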

Assay [15] is described as follows: qHTS assay for small molecule agonists of the antioxidant response element (ARE) signaling pathway - cell viability counter screen (AID 743203; calls by dose curve; further: nearly all actives have a fitted effect of over 55% in size). The method in brief:
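Cells (ARE-bla HepG2, 2,000/well) receive DMSO-dissolved compounds after a 5 hrs rest. Plates incubate 16 hrs at 37C/5% CO2. CellTiter-Glo luminescence is then recorded after 30 min at room temperature.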

A short description of assay [16]: qHTS assay for small molecule activators of the heat shock response signaling pathway - cell viability counter screen (AID 743209). Further: nearly all actives have a fitted effect of over 50% in size. The method in brief:
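Quantitative HTS format, Tox21 10K library. HeLa cells carrying an HSE-driven beta-lactamase reporter were treated 5 h at 37 C, then assessed for viability by CellTiter-Glo luminescence.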

Sequence of Estrogen receptor (Homo sapiens) (P03372 whole entry, looked up): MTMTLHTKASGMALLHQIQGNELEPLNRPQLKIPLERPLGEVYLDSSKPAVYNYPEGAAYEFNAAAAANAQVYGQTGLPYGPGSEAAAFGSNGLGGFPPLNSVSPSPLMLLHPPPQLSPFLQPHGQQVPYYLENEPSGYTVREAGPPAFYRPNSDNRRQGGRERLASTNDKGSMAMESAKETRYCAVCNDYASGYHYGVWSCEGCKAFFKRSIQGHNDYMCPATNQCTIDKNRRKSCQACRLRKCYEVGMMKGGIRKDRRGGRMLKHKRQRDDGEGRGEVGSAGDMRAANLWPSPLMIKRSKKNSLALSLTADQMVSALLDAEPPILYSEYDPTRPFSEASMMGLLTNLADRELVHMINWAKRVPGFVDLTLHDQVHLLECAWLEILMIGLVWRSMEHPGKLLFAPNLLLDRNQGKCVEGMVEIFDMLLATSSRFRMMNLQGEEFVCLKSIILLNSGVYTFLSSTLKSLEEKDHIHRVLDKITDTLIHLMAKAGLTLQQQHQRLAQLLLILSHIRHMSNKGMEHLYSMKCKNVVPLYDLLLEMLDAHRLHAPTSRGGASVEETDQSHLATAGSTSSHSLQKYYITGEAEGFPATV
Sequence of Peroxisome proliferator-activated receptor gamma (Homo sapiens) (P37231 whole entry, looked up): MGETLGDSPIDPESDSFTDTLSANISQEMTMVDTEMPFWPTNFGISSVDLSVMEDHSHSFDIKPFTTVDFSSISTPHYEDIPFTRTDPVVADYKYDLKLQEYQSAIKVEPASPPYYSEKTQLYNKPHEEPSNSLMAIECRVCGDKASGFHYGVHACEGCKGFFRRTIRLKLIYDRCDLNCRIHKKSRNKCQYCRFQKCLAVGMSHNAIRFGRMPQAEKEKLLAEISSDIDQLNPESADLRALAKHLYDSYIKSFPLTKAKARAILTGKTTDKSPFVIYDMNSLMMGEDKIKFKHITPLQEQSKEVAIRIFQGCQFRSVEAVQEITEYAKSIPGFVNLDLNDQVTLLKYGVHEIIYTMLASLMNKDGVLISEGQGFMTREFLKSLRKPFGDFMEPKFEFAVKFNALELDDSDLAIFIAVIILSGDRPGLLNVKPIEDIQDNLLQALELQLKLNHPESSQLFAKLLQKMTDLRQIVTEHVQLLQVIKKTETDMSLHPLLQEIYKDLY

As for `C=CC[N@@+]12CC[C@@]34c5ccccc5N5/C=C6/[C@H]7C[C@H]8[C@@]9(CC[N@@+]8(CC=C)C/C7=C/CO)c7ccccc7N(/C=C(/[C@@H](C[C@@H]31)/C(=C\CO)C2)[C@H]54)[C@@H]69`, the Potency entry (in assay [1]; in assay [2]; in [3]; in the assay with Aromatase (Homo sapiens); in assay [4]; in [5]) was “inactive” each time. The Potency result in assay [6] and in assay [7] was “inactive” each time.
On to `FC(F)(F)COCC(F)(F)F`, for which the Potency result (in [1]; in [2]; in [3]; in assay [8]; in the assay with Aromatase (Homo sapiens); in assay [4]) was “inactive” in each case. For the same compound, the Potency result in assay [5], in assay [6] and in assay [7] was “inactive” each time.
With `COc1ccc([C@@H]2CC(=O)c3c(O)cc(O[C@@H]4O[C@H](CO[C@@H]5O[C@@H](C)[C@H](O)[C@@H](O)[C@H]5O)[C@@H](O)[C@H](O)[C@H]4O)cc3O2)cc1O`, the Potency result in assay [1], in assay [2], in [9], in assay [3], in [10] and in assay [11] was “inactive” throughout. In addition, the Potency result (in assay [12]; with Aromatase (Homo sapiens); in assay [4]; in assay [5]; in assay [7]) was “inactive” each time.
For the compound `Cc1ccc(Cl)c(N)c1Cl`, the Potency result (in [1]; in assay [2]; in assay [3]; in [8]; with Aromatase (Homo sapiens); in assay [4]) was “inactive” in each case. In addition, the Potency entry in assay [5], in [6], in [7], in assay [13], in assay [14] and in assay [15] was “inactive” each time. Further, the Potency entry in [16] was “inactive”.
As to `NCCCC(=O)O`, the Potency entry in [1], in assay [2], in assay [9], in assay [3], in [10] and in assay [11] was “inactive” in each case. Also, the Potency entry (in assay [12]; in assay [8]; in the assay with Aromatase (Homo sapiens); in assay [5]; in assay [6]; in [7]) was “inactive” each time.
As to `N[C@H](CO)C(=O)O`, the Potency result (in assay [1]; in assay [2]; in assay [3]; in assay [8]; in the assay with Aromatase (Homo sapiens); in [4]) was “inactive” each time. Further, the Potency result in assay [5] and in [6] was “inactive” each time.
On to `COc1ccc2ccccc2c1`, for which the Potency result (in assay [1]; in [2]; with Aromatase (Homo sapiens)) was “inactive” each time.
On to `CCCC(=O)c1cc(O)c(O)cc1O`, for which the Potency in [1] and in assay [8] was 61.1 µM (active) throughout. The Potency result in assay [2], in [9], in [10], in assay [11] and in [12] was “inactive” in each case.
Turning to `O=C1c2ccccc2-c2n[nH]c3cccc1c23`, in [1], the Potency was 11.9 µM (active). Also, the Potency entry (in assay [2]; in [3]; in [11]; in the assay with Aromatase (Homo sapiens)) was “inactive” each time.
As to `CC/C(=C(/CC)c1ccc(OP(=O)(O)O)cc1)c1ccc(OP(=O)(O)O)cc1`, the Potency result (in assay [1]; in [2]; in [8]; in the assay with Aromatase (Homo sapiens); in assay [4]; in assay [5]) was “inactive” in each case. For the same compound, the Potency result in assay [6] was “inactive”.
For `C[N+]1(CCCCC[N+]2(C)CCCC2)CCCC1`, the Potency result in [1], in assay [2], in assay [9], in assay [3], in [10] and in [11] was “inactive” in each case. For the same compound, the Potency result (in [12]; in [8]; in the assay with Aromatase (Homo sapiens); in assay [4]; in assay [6]; in [7]) was “inactive” in each case.
On to `O=C1CCC(c2ccccc2)(C2CCN(Cc3ccccc3)CC2)C(=O)N1` (stereo unspecified), for which the Potency entry in assay [1], in assay [2], in assay [9], in assay [3], in [10] and in assay [11] was “inactive” throughout. Also, the Potency result (in assay [12]; in assay [8]; with Aromatase (Homo sapiens); in [4]; in assay [6]; in [7]) was “inactive” throughout.
Turning to `CNC(=O)OCc1cccc(COC(=O)NC)n1`, the Potency entry (in [1]; in assay [2]; in [3]; in [8]; with Aromatase (Homo sapiens); in [4]) was “inactive” in each case. The Potency entry in [5], in [6] and in [7] was “inactive” in each case.
